Measurements from PubChem BioAssay (EPA / NIEHS).
Several values for one entry are separate records, joined by “and”; a condition that tells them apart may be missing. Equal entries are not always repeated. Inconclusive results are not listed. More than one record can exist for a structure, and the calls need not agree. Activity calls are given as the source filed them. Rule for the calls: active = hit-call score of the fitted dose curve at least 0.9, where 1 is the maximum; inconclusive = response in the unintended direction; inactive = score below 0.9.

Test system: not listed separately
Assay: ATG_M_06_XSP2: Attagene TRANS-FACTORIAL Multi-Species (XSP2) HepG2 Assay for M06 Transcription Factor (Internal Marker) (AID 2283811);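 note: internal background marker reporter mRNA measured by RT-PCR and capillary electrophoresis; hits are increases in signal above the DMSO baseline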
Summary of the method: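 Readout: fluorescent reporter-mRNA peaks by capillary electrophoresis after RT-PCR and HpaI digest, scored upward relative to DMSO. Transfected HepG2, 24 h chemical exposure, with 3 nM 6-alpha-fluorotestosterone and 1.5 nM norgestrel added.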

| Structure (SMILES) | outcome |
| --- | --- |
| BrCc1cccc(Oc2ccccc2)c1 | inactive |
| OCc1cccc(Oc2ccccc2)c1 | inactive |
| Cc1cc(=O)oc2cc(N(C)C)ccc12 | inactive |
| O=c1c(O)c(-c2ccc(O)cc2)oc2cc(O)cc(O)c12 | inactive |
| Clc1ccc(C(c2ccccc2Cl)C(Cl)Cl)cc1 (centres undefined) | inactive |
| Oc1ccc2cc(SSc3ccc4cc(O)ccc4c3)ccc2c1 | inactive |

Test system: turtle Estrogen Receptor (ERa), gene 101933533
Assay: ATG_trERa_XSP2: Attagene TRANS-FACTORIAL Multi-Species (XSP2) HepG2 Assay for turtle Estrogen Receptor (ERa) (AID 2283812);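 note: actives raise reporter signal above DMSO so AC50 reflects agonist activity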
Summary of the method: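 Readout is reporter mRNA quantified by RT-PCR with capillary electrophoresis after 24 h compound exposure, increase relative to DMSO. Uses transiently transfected human HepG2 liver cells carrying a chimeric turtle ERa-Gal4 receptor driving GAL4-UAS reporters.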

| Structure (SMILES) | AC50 | outcome |
| --- | --- | --- |
| CCCCC(CC)COC(=O)c1ccc(O)cc1 (centres undefined) | 25.3 µM (active) |  |
| BrCc1cccc(Oc2ccccc2)c1 | 15.9 µM (active) and 18.2 µM (active) |  |
| OCc1cccc(Oc2ccccc2)c1 | 17.1 µM (active) and 11.5 µM (active) |  |
| Cc1cc(=O)oc2cc(N(C)C)ccc12 | 49.9 µM (active) | inactive |
| O=c1c(O)c(-c2ccc(O)cc2)oc2cc(O)cc(O)c12 | 2.27 µM (active) and 1.08 µM (active) |  |
| Clc1ccc(C(c2ccccc2Cl)C(Cl)Cl)cc1 (centres undefined) | 1.29 µM (active) and 8.5 µM (active) |  |
| Oc1ccc2cc(SSc3ccc4cc(O)ccc4c3)ccc2c1 | 1.07 µM (active) | inactive |

Molecular target: Estrogen receptor beta (Homo sapiens) (UniProt Q92731)
Assay: ATG_hERb_XSP2: Attagene TRANS-FACTORIAL Multi-Species (XSP2) HepG2 Assay for human Estrogen Receptor (ERb) (AID 2283813);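 note: actives raise reporter mRNA above DMSO so AC50 reflects agonist induction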
Summary of the method: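 Transient TRANS reporter system in HepG2: after 24 h of chemical, RNA is reverse-transcribed, reporter cDNA amplified, FAM-labelled and sized by capillary electrophoresis. Induction of the human ERb-Gal4 reporter is measured relative to DMSO.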

Estrogen receptor beta (Homo sapiens), sequence (Q92731 whole entry, looked up): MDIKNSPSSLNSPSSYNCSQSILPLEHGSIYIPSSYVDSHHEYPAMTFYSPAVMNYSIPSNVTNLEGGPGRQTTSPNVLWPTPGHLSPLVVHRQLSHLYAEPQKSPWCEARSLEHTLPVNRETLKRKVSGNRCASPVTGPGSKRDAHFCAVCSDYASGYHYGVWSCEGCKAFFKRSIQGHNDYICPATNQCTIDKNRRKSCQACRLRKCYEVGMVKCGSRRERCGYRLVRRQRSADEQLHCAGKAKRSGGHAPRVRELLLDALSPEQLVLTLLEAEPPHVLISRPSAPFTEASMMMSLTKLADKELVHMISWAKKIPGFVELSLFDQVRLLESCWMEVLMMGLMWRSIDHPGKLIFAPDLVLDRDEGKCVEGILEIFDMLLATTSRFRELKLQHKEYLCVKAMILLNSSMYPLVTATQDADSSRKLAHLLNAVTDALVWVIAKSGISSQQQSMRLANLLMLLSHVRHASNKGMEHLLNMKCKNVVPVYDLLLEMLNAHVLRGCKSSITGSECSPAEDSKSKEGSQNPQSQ

| Structure (SMILES) | AC50 | outcome |
| --- | --- | --- |
| BrCc1cccc(Oc2ccccc2)c1 | 21.3 µM (active) and 7.91 µM (active) |  |
| OCc1cccc(Oc2ccccc2)c1 | 26.9 µM (active) and 8.78 µM (active) |  |
| Cc1cc(=O)oc2cc(N(C)C)ccc12 |  | inactive |
| Clc1ccc(C(c2ccccc2Cl)C(Cl)Cl)cc1 (centres undefined) | 3.01 µM (active) and 5.58 µM (active) |  |
